The target of this assay is furin, P09958. Kind of assay: furin cleavage Z-score vs untreated control; higher = more cleavage, active = 3.5 or more, inactive = 1 or less, 8 variable residues between constant flanks. Put shortly: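 The cleavage Z-score was derived for purified furin acting on 8-mer peptides held on magnetic beads and fused to a cDNA oligonucleotide. Digests lasted 7.5, 15 or 30 min at 1:10 enzyme:substrate in 50 mM HEPES pH 7.5 with CaCl2 and NaCl. Sequencing counts of released DNA, log-transformed against furin-free reactions, were lowess-adjusted and scaled by median absolute deviation.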

The other results are listed elsewhere or left out. The true hit rate is not given.

furin, P09958, sequence (P09958 whole entry, the tested form may be a part): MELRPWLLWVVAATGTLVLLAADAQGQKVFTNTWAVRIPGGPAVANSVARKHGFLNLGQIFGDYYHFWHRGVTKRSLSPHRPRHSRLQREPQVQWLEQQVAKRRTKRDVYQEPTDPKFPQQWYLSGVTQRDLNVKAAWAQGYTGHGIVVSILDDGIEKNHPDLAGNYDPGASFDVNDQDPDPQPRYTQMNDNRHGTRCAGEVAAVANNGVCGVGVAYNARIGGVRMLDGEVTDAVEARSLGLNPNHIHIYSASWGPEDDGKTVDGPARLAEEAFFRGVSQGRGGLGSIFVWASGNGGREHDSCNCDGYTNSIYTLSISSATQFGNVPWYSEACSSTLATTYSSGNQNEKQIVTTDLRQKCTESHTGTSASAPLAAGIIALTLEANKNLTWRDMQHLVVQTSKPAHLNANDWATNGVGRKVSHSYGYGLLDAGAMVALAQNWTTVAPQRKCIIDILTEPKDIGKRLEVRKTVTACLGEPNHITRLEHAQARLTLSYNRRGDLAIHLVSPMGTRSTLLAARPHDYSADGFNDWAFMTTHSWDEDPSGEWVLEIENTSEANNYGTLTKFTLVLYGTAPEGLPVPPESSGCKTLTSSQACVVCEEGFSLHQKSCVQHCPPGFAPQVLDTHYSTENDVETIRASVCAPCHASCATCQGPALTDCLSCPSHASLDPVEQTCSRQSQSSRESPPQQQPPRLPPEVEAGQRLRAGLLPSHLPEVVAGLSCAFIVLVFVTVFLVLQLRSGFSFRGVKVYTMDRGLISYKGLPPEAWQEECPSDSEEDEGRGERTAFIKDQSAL

B1: HC1926 (peptide)
chain: CATTPCSGSMAGNASASA
With B1, the “furin cleavage Z-score” value is, setting by setting: (7.5 min) -0.191 (inactive); (15 min) 0.357 (inactive); (30 min) -1.65 (inactive).

B2: HC1588 (peptide)
chain: CAARDQLEQAAGNASASA
For B2, the “furin cleavage Z-score” value was 1.26 (7.5 min), 0.408 (inactive) (15 min) and -0.23 (inactive) (30 min).

B3: FS-736 (peptide)
chain: CAVPPRRKKSAGNASASA
As for B3, the “furin cleavage Z-score” value reads like this: (7.5 min) 3.36; (15 min) 2.71; (30 min) 4.45 (active).

B4: FS-1485 (peptide)
chain: CASFDRKKKSAGNASASA
Take B4: the “furin cleavage Z-score” value reads like this: (7.5 min) -0.34 (inactive); (15 min) -0.366 (inactive); (30 min) -0.05 (inactive).

B5: FS-1358 (peptide)
chain: CALKHRVKKSAGNASASA
Take B5: the “furin cleavage Z-score” value is 8.56 (active) (7.5 min), 10.2 (active) (15 min) and 8.6 (active) (30 min).

B6: HC804 (peptide)
chain: CATGSPITYSAGNASASA
B6: the “furin cleavage Z-score” value is -0.202 (inactive) (7.5 min), -0.337 (inactive) (15 min) and -0.568 (inactive) (30 min).

B7: FS-831 (peptide)
chain: CANAHRDKKSAGNASASA
Take B7: the “furin cleavage Z-score” value by setting is: (7.5 min) -0.25 (inactive); (15 min) -0.94 (inactive); (30 min) -2.16 (inactive).

B8: FS-39 (peptide)
chain: CAKGSRRKKSAGNASASA
As to B8, the “furin cleavage Z-score” value is 5.36 (active) (7.5 min), 4.72 (active) (15 min) and 4.1 (active) (30 min).

B9: FS-1343 (peptide)
chain: CAIFSRCARSAGNASASA
B9: the “furin cleavage Z-score” value (7.5 min) was 0.568 (inactive), the “furin cleavage Z-score” value (15 min) is 0.619 (inactive) and the “furin cleavage Z-score” value (30 min) turned out to be 1.19.

B10: FS-802 (peptide)
chain: CAIFSRVKKSAGNASASA
In the case of B10, the “furin cleavage Z-score” value (7.5 min) is 3.99 (active), the “furin cleavage Z-score” value (15 min) is 2.87 and the “furin cleavage Z-score” value (30 min) is 3.95 (active).

B11: FS-1376 (peptide)
chain: CAMIHRFWKSAGNASASA
In the case of B11, the “furin cleavage Z-score” value reads like this: (7.5 min) 0.282 (inactive); (15 min) -1.21 (inactive); (30 min) -1.26 (inactive).

B12: HC2444 (peptide)
chain: CAEIEVPCHRAGNASASA
On to B12, for which the “furin cleavage Z-score” value was 1.1 (7.5 min), 1.09 (15 min) and 0.798 (inactive) (30 min).

B13: HC603 (peptide)
chain: CAVFDITKLLAGNASASA
As to B13, the “furin cleavage Z-score” value is 0.928 (inactive) (7.5 min), -0.333 (inactive) (15 min) and 0.0832 (inactive) (30 min).

B14: FS-600 (peptide)
chain: CAKAARAKKIAGNASASA
As for B14, the “furin cleavage Z-score” value reads like this: (7.5 min) -0.438 (inactive); (15 min) -0.00567 (inactive); (30 min) -0.411 (inactive).

B15: HC1073 (peptide)
chain: CAAATAFVGAAGNASASA
As to B15, the “furin cleavage Z-score” value was -1.28 (inactive) (7.5 min), -0.663 (inactive) (15 min) and -0.282 (inactive) (30 min).

B16: HC1060 (peptide)
chain: CASPLTTSQTAGNASASA
Consider B16, for which the “furin cleavage Z-score” value is 0.0213 (inactive) (7.5 min), -0.739 (inactive) (15 min) and 0.362 (inactive) (30 min).

B17: FS-829 (peptide)
chain: CAMLYRHKKSAGNASASA
Turning to B17, the “furin cleavage Z-score” value is 0.949 (inactive) (7.5 min), 1.65 (15 min) and 1.42 (30 min).

B18: FS-717 (peptide)
chain: CASFARIKKWAGNASASA
Regarding B18, the “furin cleavage Z-score” value was -0.31 (inactive) (7.5 min), -0.161 (inactive) (15 min) and 1.88 (30 min).

B19: FS-615 (peptide)
chain: CALSNRTMKSAGNASASA
Consider B19, for which the “furin cleavage Z-score” value is 1.04 (7.5 min), -0.454 (inactive) (15 min) and 0.561 (inactive) (30 min).

B20: HC2339 (peptide)
chain: CAEPPCHRPSAGNASASA
For B20, the “furin cleavage Z-score” value (7.5 min) was 0.111 (inactive), the “furin cleavage Z-score” value (15 min) is -0.455 (inactive) and the “furin cleavage Z-score” value (30 min) is -0.0572 (inactive).

B21: FS-413 (peptide)
chain: CAEKARKGKSAGNASASA
As to B21, the “furin cleavage Z-score” value is -1.2 (inactive) (7.5 min), -1.61 (inactive) (15 min) and -0.85 (inactive) (30 min).

B22: FS-176 (peptide)
chain: CALKARRKKSAGNASASA
Take B22: the “furin cleavage Z-score” value (7.5 min) is 7.34 (active), the “furin cleavage Z-score” value (15 min) is 8.84 (active) and the “furin cleavage Z-score” value (30 min) was 7.56 (active).

B23: FS-803 (peptide)
chain: CAIKCRTKKSAGNASASA
Regarding B23, the “furin cleavage Z-score” value (7.5 min) came to 1.77, the “furin cleavage Z-score” value (15 min) is 4.04 (active) and the “furin cleavage Z-score” value (30 min) was determined as 3.26.

B24: FS-157 (peptide)
chain: CAEPKRIKKSAGNASASA
As for B24, the “furin cleavage Z-score” value runs as follows: (7.5 min) 3.63 (active); (15 min) 4.2 (active); (30 min) 3.26.

B25: FS-1651 (peptide)
chain: CARLYREKKSAGNASASA
B25: the “furin cleavage Z-score” value is 0.828 (inactive) (7.5 min), 2.77 (15 min) and 3.88 (active) (30 min).

B26: HC1140 (peptide)
chain: CARLHQWISSAGNASASA
On to B26, for which the “furin cleavage Z-score” value (7.5 min) is 0.126 (inactive), the “furin cleavage Z-score” value (15 min) is -1.75 (inactive) and the “furin cleavage Z-score” value (30 min) is -1.83 (inactive).

B27: FS-414 (peptide)
chain: CAEPGREKKSAGNASASA
B27: the “furin cleavage Z-score” value reads like this: (7.5 min) -0.759 (inactive); (15 min) 0.432 (inactive); (30 min) -0.848 (inactive).

B28: HC1458 (peptide)
chain: CALYDVVTKLAGNASASA
Regarding B28, the “furin cleavage Z-score” value was 0.188 (inactive) (7.5 min), 0.0294 (inactive) (15 min) and -0.805 (inactive) (30 min).

B29: HC1948 (peptide)
chain: CAWCTTPCSGAGNASASA
As to B29, the “furin cleavage Z-score” value is, setting by setting: (7.5 min) 1.23; (15 min) 0.244 (inactive); (30 min) 1.72.

B30: HC2352 (peptide)
chain: CAEVECHRPSAGNASASA
On to B30, for which the “furin cleavage Z-score” value (7.5 min) turned out to be 1.1, the “furin cleavage Z-score” value (15 min) is 0.203 (inactive) and the “furin cleavage Z-score” value (30 min) was 0.236 (inactive).

B31: HC2427 (peptide)
chain: CAFREVPCHRAGNASASA
For B31, the “furin cleavage Z-score” value (7.5 min) is 0.22 (inactive), the “furin cleavage Z-score” value (15 min) was 0.297 (inactive) and the “furin cleavage Z-score” value (30 min) was 0.623 (inactive).

B32: HC387 (peptide)
chain: CAPERLASCRAGNASASA
Consider B32, for which the “furin cleavage Z-score” value reads like this: (7.5 min) -0.263 (inactive); (15 min) 0.599 (inactive); (30 min) 1.53.

B33: HC2017 (peptide)
chain: CAVSCCSMSYAGNASASA
For B33, the “furin cleavage Z-score” value is, setting by setting: (7.5 min) 0.592 (inactive); (15 min) -0.576 (inactive); (30 min) 1.57.

B34: FS-434 (peptide)
chain: CAGSHRRQRRAGNASASA
On to B34, for which the “furin cleavage Z-score” value was 9.09 (active) (7.5 min), 10.6 (active) (15 min) and 8.98 (active) (30 min).

B35: NG1 (peptide)
chain: CASSNQLQRRAGNASASA
Regarding B35, the “furin cleavage Z-score” value (7.5 min) is 0.397 (inactive), the “furin cleavage Z-score” value (15 min) amounted to 2.01 and the “furin cleavage Z-score” value (30 min) was -0.568 (inactive).

B36: FS-743 (peptide)
chain: CAAISRRQRRAGNASASA
Take B36: the “furin cleavage Z-score” value (7.5 min) was 6.03 (active), the “furin cleavage Z-score” value (15 min) is 8.53 (active) and the “furin cleavage Z-score” value (30 min) was 7.79 (active).

B37: FS-45 (peptide)
chain: CAKRSRDARRAGNASASA
B37: the “furin cleavage Z-score” value (7.5 min) stood at 1.61, the “furin cleavage Z-score” value (15 min) was -0.052 (inactive) and the “furin cleavage Z-score” value (30 min) came to 2.16.

B38: HC1581 (peptide)
chain: CAARMILMTHAGNASASA
On to B38, for which the “furin cleavage Z-score” value runs as follows: (7.5 min) -0.255 (inactive); (15 min) -1.76 (inactive); (30 min) -1.15 (inactive).

B39: HC931 (peptide)
chain: CAAYMNTPGLAGNASASA
As for B39, the “furin cleavage Z-score” value is, setting by setting: (7.5 min) -0.513 (inactive); (15 min) -1.08 (inactive); (30 min) 0.157 (inactive).

B40: HC1719 (peptide)
chain: CAMEPCSQHLAGNASASA
With B40, the “furin cleavage Z-score” value reads like this: (7.5 min) 2.46; (15 min) 0.794 (inactive); (30 min) 2.77.

B41: EK1 (peptide)
chain: CAGDDDDKAGAGNASASA
For B41, the “furin cleavage Z-score” value reads like this: (7.5 min) -2.21 (inactive); (15 min) -1.96 (inactive); (30 min) 0.274 (inactive).

B42: FS-1951 (peptide)
chain: CARGKRSAGPAGNASASA
B42: the “furin cleavage Z-score” value reads like this: (7.5 min) 11.6 (active); (15 min) 13.8 (active); (30 min) 9.13 (active).

B43: FS-3250 (peptide)
chain: CARGQRSVKAAGNASASA
For B43, the “furin cleavage Z-score” value by setting is: (7.5 min) 0.885 (inactive); (15 min) -0.415 (inactive); (30 min) 1.5.

B44: FS-2333 (peptide)
chain: CARGKRSCHAAGNASASA
B44: the “furin cleavage Z-score” value was 5.25 (active) (7.5 min), 5.05 (active) (15 min) and 5.61 (active) (30 min).

B45: FS-83 (peptide)
chain: CARGSRFSKSAGNASASA
Regarding B45, the “furin cleavage Z-score” value by setting is: (7.5 min) -0.0204 (inactive); (15 min) -0.301 (inactive); (30 min) 0.871 (inactive).

B46: FS-3188 (peptide)
chain: CARGKRLDGPAGNASASA
Turning to B46, the “furin cleavage Z-score” value (7.5 min) was 0.0707 (inactive), the “furin cleavage Z-score” value (15 min) was 0.484 (inactive) and the “furin cleavage Z-score” value (30 min) is -0.699 (inactive).

B47: FS-2932 (peptide)
chain: CARGIRPVGRAGNASASA
For the sequence B47, the “furin cleavage Z-score” value reads like this: (7.5 min) -0.929 (inactive); (15 min) -0.4 (inactive); (30 min) 0.111 (inactive).

B48: FS-2672 (peptide)
chain: CARGKRSPKSAGNASASA
Regarding B48, the “furin cleavage Z-score” value is 11.3 (active) (7.5 min), 11 (active) (15 min) and 9.78 (active) (30 min).

B49: FS-2934 (peptide)
chain: CARGKRFSQSAGNASASA
Regarding B49, the “furin cleavage Z-score” value runs as follows: (7.5 min) 0.749 (inactive); (15 min) 2.29; (30 min) 2.

For the origin of these results see the supplement of paper PMC3545927.
